# Assay results taken from paper PMC7862700, “An all-to-all approach to the identification of sequence-specific readers for epigenetic DNA modifications on cytosine”.
# What was measured:
# Assay in all cases: DAPPL (digital affinity profiling via proximity ligation, sequencing); 10 mM Tris-HCl pH 7.5, 50 mM NaCl, 1 mM DTT, 4% glycerol, room temperature, 30 min; GST-TFs on glutathione beads, 16-mer random dsDNA library, 0.1% formaldehyde crosslink after washing; high values mean tight binding
# Conditions in all cases: protein: recombinant; tags: N-terminal GST; dsDNA, one strand shown
# FLI1 = biological target: T1, FLI1 (Homo sapiens, UniProt Q01543 1-452)
# T1 sequence: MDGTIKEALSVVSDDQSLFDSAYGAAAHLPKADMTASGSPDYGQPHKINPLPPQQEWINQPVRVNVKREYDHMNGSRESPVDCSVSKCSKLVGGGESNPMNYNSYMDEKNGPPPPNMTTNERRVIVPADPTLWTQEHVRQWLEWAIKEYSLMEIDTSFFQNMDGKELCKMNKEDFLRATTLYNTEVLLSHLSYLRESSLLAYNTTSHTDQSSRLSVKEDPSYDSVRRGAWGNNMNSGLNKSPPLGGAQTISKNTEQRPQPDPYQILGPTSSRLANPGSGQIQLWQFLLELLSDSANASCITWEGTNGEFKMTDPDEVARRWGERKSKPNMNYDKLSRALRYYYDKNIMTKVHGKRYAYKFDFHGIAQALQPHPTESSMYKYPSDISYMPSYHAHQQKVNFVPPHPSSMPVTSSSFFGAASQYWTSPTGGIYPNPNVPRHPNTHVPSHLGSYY
# Outline: (§1)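 Human transcription factors carrying a GST fusion were produced in yeast, bound to glutathione beads, tagged with DNA barcodes and pooled together with a tag-only sample. Each pool was held with 200 nmole of a random double-stranded 16-mer DNA library in Tris/NaCl/DTT/glycerol buffer for 30 min at room temperature, then washed, crosslinked in 0.1% formaldehyde, proximity-ligated with BsaI/T4 ligase (1 h, 37 °C), PCR-amplified and sequenced on an Illumina NextSeq500. Binding signal is the read frequency of each hexamer for a given factor divided by its frequency in the tag-only sample.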
# ELK1 = biological target: T2, ELK1 (Homo sapiens, UniProt P19419 1-428)
# T2 sequence: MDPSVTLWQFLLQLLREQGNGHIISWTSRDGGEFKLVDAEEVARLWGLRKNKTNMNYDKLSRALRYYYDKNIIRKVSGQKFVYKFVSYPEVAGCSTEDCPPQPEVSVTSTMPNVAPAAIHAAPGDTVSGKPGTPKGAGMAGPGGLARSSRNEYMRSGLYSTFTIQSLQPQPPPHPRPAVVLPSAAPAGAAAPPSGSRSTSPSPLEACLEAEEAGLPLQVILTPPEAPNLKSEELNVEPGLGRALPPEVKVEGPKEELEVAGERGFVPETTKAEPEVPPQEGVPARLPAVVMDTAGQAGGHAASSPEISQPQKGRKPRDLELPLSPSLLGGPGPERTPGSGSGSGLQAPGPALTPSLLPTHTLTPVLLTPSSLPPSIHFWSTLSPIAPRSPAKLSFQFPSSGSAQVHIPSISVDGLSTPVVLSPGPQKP
# Outline: as §1
# GABPA = biological target: T3, GABPA (Homo sapiens, UniProt Q06546 1-454)
# T3 sequence: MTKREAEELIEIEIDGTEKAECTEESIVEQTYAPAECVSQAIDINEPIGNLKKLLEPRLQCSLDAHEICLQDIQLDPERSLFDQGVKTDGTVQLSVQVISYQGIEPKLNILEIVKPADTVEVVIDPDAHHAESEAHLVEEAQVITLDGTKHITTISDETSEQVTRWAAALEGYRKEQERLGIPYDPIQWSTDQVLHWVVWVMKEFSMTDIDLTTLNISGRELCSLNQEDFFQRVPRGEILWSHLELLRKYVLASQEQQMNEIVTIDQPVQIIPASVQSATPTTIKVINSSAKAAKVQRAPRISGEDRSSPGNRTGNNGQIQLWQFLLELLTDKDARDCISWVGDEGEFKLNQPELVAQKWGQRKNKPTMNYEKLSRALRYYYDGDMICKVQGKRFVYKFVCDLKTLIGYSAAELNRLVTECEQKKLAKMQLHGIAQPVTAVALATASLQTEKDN
# Outline: as §1
# ERG = biological target: T4, ERG (Homo sapiens, UniProt P11308 1-479)
# T4 sequence: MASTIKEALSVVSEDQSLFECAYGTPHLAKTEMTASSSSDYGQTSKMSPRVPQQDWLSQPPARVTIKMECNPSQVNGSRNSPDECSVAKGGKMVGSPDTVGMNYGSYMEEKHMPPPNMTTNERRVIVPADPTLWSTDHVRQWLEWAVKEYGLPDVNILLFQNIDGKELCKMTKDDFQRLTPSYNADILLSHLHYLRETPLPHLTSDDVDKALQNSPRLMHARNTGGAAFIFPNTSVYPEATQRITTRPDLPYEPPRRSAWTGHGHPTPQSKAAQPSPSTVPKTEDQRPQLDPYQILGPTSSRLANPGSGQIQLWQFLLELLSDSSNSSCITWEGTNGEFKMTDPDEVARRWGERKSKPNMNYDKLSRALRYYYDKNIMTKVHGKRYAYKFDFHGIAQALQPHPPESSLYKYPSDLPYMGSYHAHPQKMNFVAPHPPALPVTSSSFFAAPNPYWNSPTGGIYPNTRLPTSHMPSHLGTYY
# Outline: as §1
# ELF1 = ELF1 (Homo sapiens, UniProt P32519 1-619)
# Outline: as §1
# EHF = biological target: T5, EHF (Homo sapiens, UniProt Q9NZC4 1-300)
# T5 sequence: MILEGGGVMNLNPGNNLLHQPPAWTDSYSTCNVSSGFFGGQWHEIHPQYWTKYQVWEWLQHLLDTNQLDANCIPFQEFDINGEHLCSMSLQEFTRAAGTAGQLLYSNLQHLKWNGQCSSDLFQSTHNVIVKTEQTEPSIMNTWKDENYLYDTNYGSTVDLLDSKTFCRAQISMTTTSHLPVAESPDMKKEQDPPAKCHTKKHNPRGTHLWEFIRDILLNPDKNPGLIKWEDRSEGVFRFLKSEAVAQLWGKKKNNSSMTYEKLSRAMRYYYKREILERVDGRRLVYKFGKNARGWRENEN
# Outline: as §1
# SPI1 = SPI1 (Homo sapiens, UniProt P17947 1-270)
# Outline: as §1
# SPIB = SPIB (Homo sapiens, UniProt Q01892 1-262)
# Outline: as §1
# ELK3 = biological target: T6, ELK3 (Homo sapiens, UniProt P41970 1-407)
# T6 sequence: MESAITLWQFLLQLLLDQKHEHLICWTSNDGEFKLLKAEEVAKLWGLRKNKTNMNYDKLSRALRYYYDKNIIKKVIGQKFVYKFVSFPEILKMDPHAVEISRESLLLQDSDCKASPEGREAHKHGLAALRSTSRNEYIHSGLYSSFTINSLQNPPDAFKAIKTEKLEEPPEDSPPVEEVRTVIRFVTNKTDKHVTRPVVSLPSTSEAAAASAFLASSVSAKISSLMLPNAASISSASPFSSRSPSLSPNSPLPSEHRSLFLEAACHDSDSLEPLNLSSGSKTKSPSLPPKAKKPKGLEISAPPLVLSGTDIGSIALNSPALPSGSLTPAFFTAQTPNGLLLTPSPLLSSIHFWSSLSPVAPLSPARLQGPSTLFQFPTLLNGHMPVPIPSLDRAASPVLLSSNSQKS
# Outline: as §1
# ELF1, sequence (P32519 whole entry): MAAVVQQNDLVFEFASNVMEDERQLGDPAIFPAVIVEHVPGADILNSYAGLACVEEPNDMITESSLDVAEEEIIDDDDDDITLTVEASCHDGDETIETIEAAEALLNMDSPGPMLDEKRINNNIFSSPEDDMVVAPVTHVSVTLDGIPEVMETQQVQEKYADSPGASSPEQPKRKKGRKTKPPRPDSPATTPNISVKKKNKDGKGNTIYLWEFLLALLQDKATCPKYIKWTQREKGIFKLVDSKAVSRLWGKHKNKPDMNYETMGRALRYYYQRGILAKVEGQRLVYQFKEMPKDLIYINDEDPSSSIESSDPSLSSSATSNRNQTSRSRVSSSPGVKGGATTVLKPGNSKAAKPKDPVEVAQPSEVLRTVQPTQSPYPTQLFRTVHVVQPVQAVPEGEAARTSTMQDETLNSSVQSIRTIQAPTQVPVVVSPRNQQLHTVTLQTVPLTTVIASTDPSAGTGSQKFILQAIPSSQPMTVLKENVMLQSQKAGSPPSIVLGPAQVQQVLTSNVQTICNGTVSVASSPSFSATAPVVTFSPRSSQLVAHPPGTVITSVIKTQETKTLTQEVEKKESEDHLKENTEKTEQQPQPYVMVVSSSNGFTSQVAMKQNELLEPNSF
# SPIB, sequence (Q01892 whole entry): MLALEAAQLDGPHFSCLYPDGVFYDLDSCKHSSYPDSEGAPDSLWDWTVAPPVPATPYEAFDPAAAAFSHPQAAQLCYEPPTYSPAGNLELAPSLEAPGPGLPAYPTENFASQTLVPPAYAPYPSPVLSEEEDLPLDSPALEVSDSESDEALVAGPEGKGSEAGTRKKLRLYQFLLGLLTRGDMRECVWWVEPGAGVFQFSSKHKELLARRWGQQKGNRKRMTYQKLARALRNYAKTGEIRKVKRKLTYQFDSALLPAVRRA
Sequence,binding signal (FLI1),binding signal (ELK1),binding signal (GABPA),binding signal (ERG),binding signal (ELF1),binding signal (EHF),binding signal (SPI1),binding signal (SPIB),binding signal (ELK3)
AAGTTA,"1.25 fold enrichment (6-mer frequency, TF over GST control)","1.26 fold enrichment (6-mer frequency, TF over GST control)","1.19 fold enrichment (6-mer frequency, TF over GST control)","1.27 fold enrichment (6-mer frequency, TF over GST control)","1.27 fold enrichment (6-mer frequency, TF over GST control)","1.24 fold enrichment (6-mer frequency, TF over GST control)","1.24 fold enrichment (6-mer frequency, TF over GST control)","1.12 fold enrichment (6-mer frequency, TF over GST control)","1.23 fold enrichment (6-mer frequency, TF over GST control)"
CGATTG,"1.22 fold enrichment (6-mer frequency, TF over GST control)","1.29 fold enrichment (6-mer frequency, TF over GST control)","1.24 fold enrichment (6-mer frequency, TF over GST control)","1.26 fold enrichment (6-mer frequency, TF over GST control)","1.24 fold enrichment (6-mer frequency, TF over GST control)","1.1 fold enrichment (6-mer frequency, TF over GST control)","1.22 fold enrichment (6-mer frequency, TF over GST control)","1.19 fold enrichment (6-mer frequency, TF over GST control)","1.24 fold enrichment (6-mer frequency, TF over GST control)"
ACTATT,"1.29 fold enrichment (6-mer frequency, TF over GST control)","1.17 fold enrichment (6-mer frequency, TF over GST control)","1.33 fold enrichment (6-mer frequency, TF over GST control)","1.3 fold enrichment (6-mer frequency, TF over GST control)","1.27 fold enrichment (6-mer frequency, TF over GST control)","1.3 fold enrichment (6-mer frequency, TF over GST control)","1.22 fold enrichment (6-mer frequency, TF over GST control)","1.26 fold enrichment (6-mer frequency, TF over GST control)","1.28 fold enrichment (6-mer frequency, TF over GST control)"
CCTTGG,"1.28 fold enrichment (6-mer frequency, TF over GST control)","1.41 fold enrichment (6-mer frequency, TF over GST control)","1.34 fold enrichment (6-mer frequency, TF over GST control)","1.28 fold enrichment (6-mer frequency, TF over GST control)","1.28 fold enrichment (6-mer frequency, TF over GST control)","1.37 fold enrichment (6-mer frequency, TF over GST control)","1.24 fold enrichment (6-mer frequency, TF over GST control)","1.32 fold enrichment (6-mer frequency, TF over GST control)","1.4 fold enrichment (6-mer frequency, TF over GST control)"
TTTACA,"1.18 fold enrichment (6-mer frequency, TF over GST control)","1.19 fold enrichment (6-mer frequency, TF over GST control)","1.25 fold enrichment (6-mer frequency, TF over GST control)","1.23 fold enrichment (6-mer frequency, TF over GST control)","1.31 fold enrichment (6-mer frequency, TF over GST control)","1.31 fold enrichment (6-mer frequency, TF over GST control)","1.22 fold enrichment (6-mer frequency, TF over GST control)","1.24 fold enrichment (6-mer frequency, TF over GST control)","1.25 fold enrichment (6-mer frequency, TF over GST control)"
GCCTAA,"1.22 fold enrichment (6-mer frequency, TF over GST control)","1.17 fold enrichment (6-mer frequency, TF over GST control)","1.14 fold enrichment (6-mer frequency, TF over GST control)","1.24 fold enrichment (6-mer frequency, TF over GST control)","1.22 fold enrichment (6-mer frequency, TF over GST control)","1.28 fold enrichment (6-mer frequency, TF over GST control)","1.11 fold enrichment (6-mer frequency, TF over GST control)","1.23 fold enrichment (6-mer frequency, TF over GST control)","1.19 fold enrichment (6-mer frequency, TF over GST control)"
CGATTA,"1.15 fold enrichment (6-mer frequency, TF over GST control)","1.07 fold enrichment (6-mer frequency, TF over GST control)","1.17 fold enrichment (6-mer frequency, TF over GST control)","1.16 fold enrichment (6-mer frequency, TF over GST control)","1.15 fold enrichment (6-mer frequency, TF over GST control)","1.11 fold enrichment (6-mer frequency, TF over GST control)","1.09 fold enrichment (6-mer frequency, TF over GST control)","1.13 fold enrichment (6-mer frequency, TF over GST control)","1.19 fold enrichment (6-mer frequency, TF over GST control)"
TTCAAG,"1.22 fold enrichment (6-mer frequency, TF over GST control)","1.22 fold enrichment (6-mer frequency, TF over GST control)","1.25 fold enrichment (6-mer frequency, TF over GST control)","1.24 fold enrichment (6-mer frequency, TF over GST control)","1.28 fold enrichment (6-mer frequency, TF over GST control)","1.3 fold enrichment (6-mer frequency, TF over GST control)","1.2 fold enrichment (6-mer frequency, TF over GST control)","1.29 fold enrichment (6-mer frequency, TF over GST control)","1.22 fold enrichment (6-mer frequency, TF over GST control)"
